# Results taken from paper PMC7862700, “An all-to-all approach to the identification of sequence-specific readers for epigenetic DNA modifications on cytosine”.
# Tests used:
# Assay in all cases: DAPPL (digital affinity profiling via proximity ligation, sequencing); 10 mM Tris-HCl pH 7.5, 50 mM NaCl, 1 mM DTT, 4% glycerol, room temperature, 30 min; GST-TFs on glutathione beads, 16-mer random dsDNA library, 0.1% formaldehyde crosslink after washing; high values mean tight binding
# [1] = molecular target: T1, FLI1 (Homo sapiens, UniProt Q01543 1-452); details: protein: recombinant; tags: N-terminal GST; dsDNA, one strand shown
# T1 sequence: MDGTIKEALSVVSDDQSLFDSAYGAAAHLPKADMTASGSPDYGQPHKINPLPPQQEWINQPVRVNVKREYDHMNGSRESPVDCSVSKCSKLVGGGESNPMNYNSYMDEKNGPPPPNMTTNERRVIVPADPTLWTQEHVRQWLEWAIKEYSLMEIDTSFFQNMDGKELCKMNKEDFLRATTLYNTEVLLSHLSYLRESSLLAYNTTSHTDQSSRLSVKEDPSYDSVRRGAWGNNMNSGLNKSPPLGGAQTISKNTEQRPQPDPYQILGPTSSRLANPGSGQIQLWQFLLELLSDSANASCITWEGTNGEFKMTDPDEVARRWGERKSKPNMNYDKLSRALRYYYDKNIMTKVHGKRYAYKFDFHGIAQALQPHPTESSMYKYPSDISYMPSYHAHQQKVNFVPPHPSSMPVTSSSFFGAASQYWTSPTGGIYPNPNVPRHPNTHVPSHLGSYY
# Method in brief: (§1)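 Human transcription factors fused to GST were expressed in yeast, captured on glutathione beads, given DNA barcodes and pooled with a GST-only negative control. Pools were incubated with 200 nmole of a 16-mer random double-stranded DNA library in Tris/NaCl/DTT/glycerol buffer at room temperature for 30 min. They were then washed, crosslinked with 0.1% formaldehyde, proximity-ligated (BsaI/T4 ligase, 1 h, 37 °C), PCR-amplified and sequenced on an Illumina NextSeq500. Binding signal is each 6-mer's read frequency for a factor divided by its frequency for the GST control.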
# [2] = molecular target: T2, ELK1 (Homo sapiens, UniProt P19419 1-428); details: protein: recombinant; tags: N-terminal GST; dsDNA, one strand shown
# T2 sequence: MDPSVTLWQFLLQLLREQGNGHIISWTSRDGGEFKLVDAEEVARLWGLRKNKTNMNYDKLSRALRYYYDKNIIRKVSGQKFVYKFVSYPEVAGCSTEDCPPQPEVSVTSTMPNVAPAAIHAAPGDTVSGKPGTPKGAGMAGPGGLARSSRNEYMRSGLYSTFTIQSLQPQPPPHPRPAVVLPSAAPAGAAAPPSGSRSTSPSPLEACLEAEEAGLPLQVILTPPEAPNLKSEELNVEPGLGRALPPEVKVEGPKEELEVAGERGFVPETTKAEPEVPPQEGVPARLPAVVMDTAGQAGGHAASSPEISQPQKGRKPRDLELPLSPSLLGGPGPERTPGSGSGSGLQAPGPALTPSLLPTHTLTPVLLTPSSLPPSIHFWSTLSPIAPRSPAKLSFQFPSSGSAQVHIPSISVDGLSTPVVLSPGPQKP
# Method in brief: as §1
# [3] = molecular target: T3, GABPA (Homo sapiens, UniProt Q06546 1-454); details: protein: recombinant; tags: N-terminal GST; dsDNA, one strand shown
# T3 sequence: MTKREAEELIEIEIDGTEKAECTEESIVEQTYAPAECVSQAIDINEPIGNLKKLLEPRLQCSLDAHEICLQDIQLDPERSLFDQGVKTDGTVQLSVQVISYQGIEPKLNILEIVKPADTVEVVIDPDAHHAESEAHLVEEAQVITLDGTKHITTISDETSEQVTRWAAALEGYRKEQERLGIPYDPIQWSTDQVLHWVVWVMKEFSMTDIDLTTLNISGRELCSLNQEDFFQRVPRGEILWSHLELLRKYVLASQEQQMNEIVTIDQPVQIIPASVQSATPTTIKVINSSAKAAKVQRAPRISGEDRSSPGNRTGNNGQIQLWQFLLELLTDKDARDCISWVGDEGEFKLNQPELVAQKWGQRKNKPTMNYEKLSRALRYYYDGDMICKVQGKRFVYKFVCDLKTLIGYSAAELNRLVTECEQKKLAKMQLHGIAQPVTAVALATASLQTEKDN
# Method in brief: as §1
# [4] = molecular target: T4, ERG (Homo sapiens, UniProt P11308 1-479); details: protein: recombinant; tags: N-terminal GST; dsDNA, one strand shown
# T4 sequence: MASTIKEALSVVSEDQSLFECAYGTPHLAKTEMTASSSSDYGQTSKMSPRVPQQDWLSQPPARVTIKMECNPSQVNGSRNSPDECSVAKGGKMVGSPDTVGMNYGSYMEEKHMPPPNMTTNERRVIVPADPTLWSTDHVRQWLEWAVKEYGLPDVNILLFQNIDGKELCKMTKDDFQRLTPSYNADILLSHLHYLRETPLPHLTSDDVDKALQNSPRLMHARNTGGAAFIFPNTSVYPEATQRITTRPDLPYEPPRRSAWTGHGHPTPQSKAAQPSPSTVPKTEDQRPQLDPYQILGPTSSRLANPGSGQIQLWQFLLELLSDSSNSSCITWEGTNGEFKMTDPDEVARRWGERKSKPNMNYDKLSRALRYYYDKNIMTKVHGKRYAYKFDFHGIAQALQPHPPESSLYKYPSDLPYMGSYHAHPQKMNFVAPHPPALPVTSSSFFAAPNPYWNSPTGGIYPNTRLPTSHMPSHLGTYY
# Method in brief: as §1
# [5] = molecular target: ELF1 (Homo sapiens, UniProt P32519 1-619); details: protein: recombinant; tags: N-terminal GST; dsDNA, one strand shown
# Sequence of ELF1 (P32519 whole entry): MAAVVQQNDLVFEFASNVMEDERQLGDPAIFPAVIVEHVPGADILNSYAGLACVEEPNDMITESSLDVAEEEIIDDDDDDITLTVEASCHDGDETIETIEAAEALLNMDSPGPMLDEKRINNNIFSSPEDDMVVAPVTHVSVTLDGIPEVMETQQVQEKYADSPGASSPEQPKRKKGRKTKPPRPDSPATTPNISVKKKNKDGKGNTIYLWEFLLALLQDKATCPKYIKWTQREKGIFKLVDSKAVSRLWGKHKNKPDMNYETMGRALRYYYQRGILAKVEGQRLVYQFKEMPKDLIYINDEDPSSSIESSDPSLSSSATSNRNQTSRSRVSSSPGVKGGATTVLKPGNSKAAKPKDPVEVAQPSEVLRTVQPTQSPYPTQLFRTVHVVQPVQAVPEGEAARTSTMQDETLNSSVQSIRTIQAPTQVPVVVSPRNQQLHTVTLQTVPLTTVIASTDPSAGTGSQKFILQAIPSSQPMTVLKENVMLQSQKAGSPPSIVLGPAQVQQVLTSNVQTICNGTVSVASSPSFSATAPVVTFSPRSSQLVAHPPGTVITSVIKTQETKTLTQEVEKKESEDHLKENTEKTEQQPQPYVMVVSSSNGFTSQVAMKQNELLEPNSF
# Method in brief: as §1
# [6] = molecular target: T5, EHF (Homo sapiens, UniProt Q9NZC4 1-300); details: protein: recombinant; tags: N-terminal GST; dsDNA, one strand shown
# T5 sequence: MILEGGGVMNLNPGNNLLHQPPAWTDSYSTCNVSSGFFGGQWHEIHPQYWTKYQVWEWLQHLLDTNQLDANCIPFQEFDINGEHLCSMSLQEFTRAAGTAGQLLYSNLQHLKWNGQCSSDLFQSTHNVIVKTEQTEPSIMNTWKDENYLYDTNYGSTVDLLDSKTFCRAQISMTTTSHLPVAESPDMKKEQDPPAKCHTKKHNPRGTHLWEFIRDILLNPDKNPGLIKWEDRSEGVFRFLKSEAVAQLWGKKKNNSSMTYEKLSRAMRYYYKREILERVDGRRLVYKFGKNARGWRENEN
# Method in brief: as §1
# [7] = molecular target: SPI1 (Homo sapiens, UniProt P17947 1-270); details: protein: recombinant; tags: N-terminal GST; dsDNA, one strand shown
# Method in brief: as §1
# [8] = molecular target: SPIB (Homo sapiens, UniProt Q01892 1-262); details: protein: recombinant; tags: N-terminal GST; dsDNA, one strand shown
# Sequence of SPIB (Q01892 whole entry): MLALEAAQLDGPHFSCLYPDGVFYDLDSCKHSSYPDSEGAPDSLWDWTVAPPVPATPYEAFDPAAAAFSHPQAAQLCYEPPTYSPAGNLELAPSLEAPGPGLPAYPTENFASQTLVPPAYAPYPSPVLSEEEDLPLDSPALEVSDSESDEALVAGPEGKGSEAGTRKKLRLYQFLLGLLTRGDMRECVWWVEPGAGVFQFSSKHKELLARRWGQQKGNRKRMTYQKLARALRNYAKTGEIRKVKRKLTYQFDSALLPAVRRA
# Method in brief: as §1
# [9] = molecular target: T6, ELK3 (Homo sapiens, UniProt P41970 1-407); details: protein: recombinant; tags: N-terminal GST; dsDNA, one strand shown
# T6 sequence: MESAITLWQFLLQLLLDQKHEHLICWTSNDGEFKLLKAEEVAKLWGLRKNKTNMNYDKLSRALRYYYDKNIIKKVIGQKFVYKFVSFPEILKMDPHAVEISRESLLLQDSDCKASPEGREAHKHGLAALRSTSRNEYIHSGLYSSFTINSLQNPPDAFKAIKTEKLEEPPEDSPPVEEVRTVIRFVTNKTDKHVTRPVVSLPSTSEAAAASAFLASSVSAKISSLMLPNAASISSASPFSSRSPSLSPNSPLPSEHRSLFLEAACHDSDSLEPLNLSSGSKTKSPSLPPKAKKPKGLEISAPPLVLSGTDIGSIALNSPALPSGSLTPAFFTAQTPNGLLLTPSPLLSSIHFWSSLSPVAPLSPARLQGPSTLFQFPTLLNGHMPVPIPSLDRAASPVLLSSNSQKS
# Method in brief: as §1
# [10] = molecular target: T7, FEV (Homo sapiens, UniProt Q99581 1-238); details: protein: recombinant; tags: N-terminal GST; dsDNA, one strand shown
# T7 sequence: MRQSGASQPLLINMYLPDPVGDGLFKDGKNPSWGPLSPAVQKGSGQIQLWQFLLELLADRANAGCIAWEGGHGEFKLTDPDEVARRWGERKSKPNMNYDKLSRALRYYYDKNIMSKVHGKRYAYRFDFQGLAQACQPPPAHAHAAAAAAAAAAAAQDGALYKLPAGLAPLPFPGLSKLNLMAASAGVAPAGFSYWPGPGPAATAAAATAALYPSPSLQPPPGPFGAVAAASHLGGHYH
# Method in brief: as §1
# [11] = molecular target: ETV5 (Homo sapiens, UniProt P41161 1-510); details: protein: recombinant; tags: N-terminal GST; dsDNA, one strand shown
# Sequence of ETV5 (P41161 whole entry): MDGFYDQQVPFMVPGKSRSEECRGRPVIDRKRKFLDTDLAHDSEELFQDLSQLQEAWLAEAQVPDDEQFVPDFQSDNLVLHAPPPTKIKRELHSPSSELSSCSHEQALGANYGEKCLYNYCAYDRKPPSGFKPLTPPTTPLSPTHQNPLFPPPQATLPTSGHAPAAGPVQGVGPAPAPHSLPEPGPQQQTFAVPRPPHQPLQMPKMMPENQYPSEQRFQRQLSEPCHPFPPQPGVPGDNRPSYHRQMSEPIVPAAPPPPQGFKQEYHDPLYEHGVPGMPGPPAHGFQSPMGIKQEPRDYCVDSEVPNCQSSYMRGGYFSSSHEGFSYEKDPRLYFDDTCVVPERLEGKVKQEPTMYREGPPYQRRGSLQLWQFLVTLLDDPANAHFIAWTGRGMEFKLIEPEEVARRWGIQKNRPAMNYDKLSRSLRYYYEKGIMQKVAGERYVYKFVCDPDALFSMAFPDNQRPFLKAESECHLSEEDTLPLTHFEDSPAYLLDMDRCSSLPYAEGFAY
# Method in brief: as §1
# [12] = molecular target: HSF1 (Homo sapiens, UniProt Q00613 1-529); details: protein: recombinant; tags: N-terminal GST; chain copies: 3; dsDNA, one strand shown
# Sequence of HSF1 (Q00613 whole entry): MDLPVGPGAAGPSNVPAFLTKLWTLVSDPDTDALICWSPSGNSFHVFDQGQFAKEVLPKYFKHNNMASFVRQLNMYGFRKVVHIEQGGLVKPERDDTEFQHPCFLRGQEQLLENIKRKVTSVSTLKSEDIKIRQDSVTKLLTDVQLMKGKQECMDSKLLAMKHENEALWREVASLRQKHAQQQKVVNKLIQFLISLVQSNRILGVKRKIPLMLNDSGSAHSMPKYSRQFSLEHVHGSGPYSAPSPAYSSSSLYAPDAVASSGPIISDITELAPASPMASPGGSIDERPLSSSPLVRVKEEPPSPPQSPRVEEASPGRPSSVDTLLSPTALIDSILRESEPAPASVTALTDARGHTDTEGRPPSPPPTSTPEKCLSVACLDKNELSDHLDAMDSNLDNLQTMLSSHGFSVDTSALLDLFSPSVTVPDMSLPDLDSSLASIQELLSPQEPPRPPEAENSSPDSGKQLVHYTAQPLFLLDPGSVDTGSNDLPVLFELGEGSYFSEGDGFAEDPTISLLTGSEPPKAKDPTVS
# Method in brief: as §1
# [13] = molecular target: T8, SPIC (Homo sapiens, UniProt Q8N5J4 1-248); details: protein: recombinant; tags: N-terminal GST; dsDNA, one strand shown
# T8 sequence: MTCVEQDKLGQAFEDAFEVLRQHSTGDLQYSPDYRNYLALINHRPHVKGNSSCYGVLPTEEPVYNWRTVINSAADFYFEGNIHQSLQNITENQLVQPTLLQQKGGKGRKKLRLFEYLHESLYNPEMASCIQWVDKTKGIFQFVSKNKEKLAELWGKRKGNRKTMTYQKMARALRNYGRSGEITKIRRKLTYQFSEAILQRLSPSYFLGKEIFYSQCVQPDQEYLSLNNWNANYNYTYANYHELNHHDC
# Method in brief: as §1
# [14] = molecular target: ELF4 (Homo sapiens, UniProt Q99607 1-663); details: protein: recombinant; tags: N-terminal GST; dsDNA, one strand shown
# Sequence of ELF4 (Q99607 whole entry): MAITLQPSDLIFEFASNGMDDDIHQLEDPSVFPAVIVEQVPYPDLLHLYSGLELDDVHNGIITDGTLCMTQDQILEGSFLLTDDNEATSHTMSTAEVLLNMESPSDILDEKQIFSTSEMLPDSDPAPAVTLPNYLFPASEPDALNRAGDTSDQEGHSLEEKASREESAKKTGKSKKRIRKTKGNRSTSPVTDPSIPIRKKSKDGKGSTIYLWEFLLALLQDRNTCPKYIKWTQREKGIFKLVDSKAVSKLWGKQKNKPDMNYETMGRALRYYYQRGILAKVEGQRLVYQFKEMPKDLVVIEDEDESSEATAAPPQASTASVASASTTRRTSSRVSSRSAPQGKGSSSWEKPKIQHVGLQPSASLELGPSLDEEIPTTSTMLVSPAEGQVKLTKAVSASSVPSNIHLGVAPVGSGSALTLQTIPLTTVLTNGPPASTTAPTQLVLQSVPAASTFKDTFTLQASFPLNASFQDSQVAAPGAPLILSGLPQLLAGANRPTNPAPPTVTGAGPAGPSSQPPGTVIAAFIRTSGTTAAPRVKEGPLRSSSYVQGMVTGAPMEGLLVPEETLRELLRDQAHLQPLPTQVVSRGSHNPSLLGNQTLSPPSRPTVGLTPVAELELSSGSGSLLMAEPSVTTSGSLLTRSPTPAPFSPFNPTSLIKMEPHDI
# Method in brief: as §1
# [15] = molecular target: T9, ELK4 (Homo sapiens, UniProt P28324-2 1-405); details: protein: recombinant; tags: N-terminal GST; dsDNA, one strand shown
# T9 sequence: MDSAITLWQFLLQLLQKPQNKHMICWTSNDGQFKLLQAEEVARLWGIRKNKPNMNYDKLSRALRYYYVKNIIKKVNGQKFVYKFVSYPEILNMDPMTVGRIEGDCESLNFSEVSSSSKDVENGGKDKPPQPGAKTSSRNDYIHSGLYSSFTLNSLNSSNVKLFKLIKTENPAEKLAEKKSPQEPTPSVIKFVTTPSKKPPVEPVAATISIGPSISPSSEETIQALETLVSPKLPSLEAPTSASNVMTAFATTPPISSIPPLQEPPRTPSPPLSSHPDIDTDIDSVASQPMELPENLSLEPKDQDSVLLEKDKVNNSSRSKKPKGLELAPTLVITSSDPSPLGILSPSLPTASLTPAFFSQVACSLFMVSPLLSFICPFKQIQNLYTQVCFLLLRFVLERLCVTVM
# Method in brief: as §1
# [16] = molecular target: T10, ETV2 (Homo sapiens, UniProt O00321 1-342); details: protein: recombinant; tags: N-terminal GST; dsDNA, one strand shown
# T10 sequence: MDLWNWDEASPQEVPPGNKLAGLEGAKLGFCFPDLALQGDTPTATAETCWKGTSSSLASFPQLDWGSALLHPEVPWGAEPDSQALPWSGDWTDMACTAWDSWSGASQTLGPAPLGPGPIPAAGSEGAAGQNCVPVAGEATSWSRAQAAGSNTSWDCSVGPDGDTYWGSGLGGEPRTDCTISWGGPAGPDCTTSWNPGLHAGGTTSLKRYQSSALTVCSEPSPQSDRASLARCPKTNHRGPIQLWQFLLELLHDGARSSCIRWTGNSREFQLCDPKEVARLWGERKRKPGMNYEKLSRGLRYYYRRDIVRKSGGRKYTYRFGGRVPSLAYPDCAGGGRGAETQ
# Method in brief: as §1
# [17] = molecular target: T11, ELF3 (Homo sapiens, UniProt P78545 1-371); details: protein: recombinant; tags: N-terminal GST; dsDNA, one strand shown
# T11 sequence: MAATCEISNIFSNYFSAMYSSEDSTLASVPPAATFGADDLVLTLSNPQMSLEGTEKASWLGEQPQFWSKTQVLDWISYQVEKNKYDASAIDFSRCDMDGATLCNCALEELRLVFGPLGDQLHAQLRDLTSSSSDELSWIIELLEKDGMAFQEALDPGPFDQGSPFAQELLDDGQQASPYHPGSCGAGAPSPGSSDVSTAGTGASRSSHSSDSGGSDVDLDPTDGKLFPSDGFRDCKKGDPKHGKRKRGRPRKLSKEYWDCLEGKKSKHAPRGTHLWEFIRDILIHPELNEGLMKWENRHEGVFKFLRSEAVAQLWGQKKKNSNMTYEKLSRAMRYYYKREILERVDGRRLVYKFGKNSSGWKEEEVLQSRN
# Method in brief: as §1
# [18] = molecular target: CRX (Homo sapiens, UniProt O43186 1-299); details: protein: recombinant; tags: N-terminal GST; dsDNA, one strand shown
# Sequence of CRX (O43186 whole entry): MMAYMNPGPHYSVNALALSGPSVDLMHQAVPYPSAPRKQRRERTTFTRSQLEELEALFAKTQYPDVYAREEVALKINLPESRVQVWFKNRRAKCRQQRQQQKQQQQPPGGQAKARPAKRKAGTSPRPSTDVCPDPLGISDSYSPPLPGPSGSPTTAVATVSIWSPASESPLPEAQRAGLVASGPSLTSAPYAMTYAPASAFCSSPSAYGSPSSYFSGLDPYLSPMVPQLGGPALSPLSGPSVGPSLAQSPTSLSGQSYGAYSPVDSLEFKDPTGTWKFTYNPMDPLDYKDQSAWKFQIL
# Method in brief: as §1
# [19] = molecular target: ETV1 (Homo sapiens, UniProt P50549 1-477); details: protein: recombinant; tags: N-terminal GST; dsDNA, one strand shown
# Sequence of ETV1 (P50549 whole entry): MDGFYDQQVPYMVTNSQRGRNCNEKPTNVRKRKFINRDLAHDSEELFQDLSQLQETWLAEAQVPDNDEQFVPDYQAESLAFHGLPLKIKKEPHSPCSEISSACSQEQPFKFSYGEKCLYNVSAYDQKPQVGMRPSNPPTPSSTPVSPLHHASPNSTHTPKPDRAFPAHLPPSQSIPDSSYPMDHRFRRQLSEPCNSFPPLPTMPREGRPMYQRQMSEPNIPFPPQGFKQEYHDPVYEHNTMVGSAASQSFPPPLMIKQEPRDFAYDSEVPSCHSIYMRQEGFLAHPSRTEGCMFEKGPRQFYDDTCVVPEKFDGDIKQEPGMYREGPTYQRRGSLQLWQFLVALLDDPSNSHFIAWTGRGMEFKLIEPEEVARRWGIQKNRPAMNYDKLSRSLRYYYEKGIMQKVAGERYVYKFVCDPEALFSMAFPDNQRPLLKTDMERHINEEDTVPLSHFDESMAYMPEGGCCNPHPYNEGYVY
# Method in brief: as §1
sequence,measurement,setting,value
TTCTAC,binding signal,[1],"1.39 fold enrichment (6-mer frequency, TF over GST control)"
same,binding signal,[2],"1.43 fold enrichment (6-mer frequency, TF over GST control)"
same,binding signal,[3],"1.59 fold enrichment (6-mer frequency, TF over GST control)"
same,binding signal,[4],"1.53 fold enrichment (6-mer frequency, TF over GST control)"
same,binding signal,[5],"1.55 fold enrichment (6-mer frequency, TF over GST control)"
same,binding signal,[6],"1.49 fold enrichment (6-mer frequency, TF over GST control)"
same,binding signal,[7],"1.46 fold enrichment (6-mer frequency, TF over GST control)"
same,binding signal,[8],"1.6 fold enrichment (6-mer frequency, TF over GST control)"
same,binding signal,[9],"1.44 fold enrichment (6-mer frequency, TF over GST control)"
same,binding signal,[10],"1.5 fold enrichment (6-mer frequency, TF over GST control)"
same,binding signal,[11],"1.55 fold enrichment (6-mer frequency, TF over GST control)"
same,binding signal,[12],"2.46 fold enrichment (6-mer frequency, TF over GST control)"
same,binding signal,[13],"1.7 fold enrichment (6-mer frequency, TF over GST control)"
same,binding signal,[14],"1.48 fold enrichment (6-mer frequency, TF over GST control)"
same,binding signal,[15],"1.59 fold enrichment (6-mer frequency, TF over GST control)"
same,binding signal,[16],"1.53 fold enrichment (6-mer frequency, TF over GST control)"
same,binding signal,[17],"1.64 fold enrichment (6-mer frequency, TF over GST control)"
same,binding signal,[18],"1.69 fold enrichment (6-mer frequency, TF over GST control)"
same,binding signal,[19],"1.56 fold enrichment (6-mer frequency, TF over GST control)"
